Assay outcomes (PubChem BioAssay)
Sampled rows, rich in hits. Any-hit rate of the full collection: about 8.1%.
MCF10A rereplic: inducers of DNA re-replication in MCF 10A breast cells; MCF 10A DNA re-replication, Hoechst nuclear intensity, 48 h; 350,000 compounds, 2.9% hits; Potency, µM (top dose mostly 46.1 µM), actives largely listed as activators; note: nearly all actives have a fitted effect of over 50% in size
ELG1 DNA repair: ELG1-dependent DNA repair inhibition | HEK293T ELG1-luciferase reporter, luminescence, 16 h; DNA damage induced by 5-fluorouridine | Potency, µM (doses to about 46.1 µM), actives largely listed as inhibitors | 330,000 compounds, 2.3% hits | AID 504467; note: nearly all actives have a fitted effect of over 55% in size
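Reporter activity after DNA damage by 5-fluorouridine is monitored. Compound-treated cells incubate 16 hr at 37 °C, then ONE-Glo is added for 30 min before luminescence reading.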
SW480 rereplic: induces DNA re-replication in SW480 colon adenocarcinoma cells; 340,000 compounds, 1.8% hits; Potency, µM (doses to about 46.1 µM), actives largely listed as activators; SW480 DNA re-replication, Hoechst DNA content imaging, 48 h; note: nearly all actives have a fitted effect of over 55% in size
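Image-based read-out: total Hoechst fluorescence of nuclei (405 nm excitation, 500-530 nm emission), with hits raising the fraction of high-intensity nuclei. SW480 colon cells incubated 48 hr with compounds at 37 C.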
KB-V1 cytotox: kills drug-selected multidrug resistant KB-V1 cells. KB-V1 MDR cells viability, CellTiter-Glo, 72 h. Potency, µM (series often up to 46.1 µM), hits mostly cytotoxic. 400,000 compounds, 3.4% hits. AID 1347076; note: nearly all actives have a fitted effect of over 60% in size
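KB-V1, DMEM (no phenol red) + 10% FBS; cpd pin-transferred, titration series; 72 h, 37 degrees C; CellTiter-Glo, luminescence. Data normalized, curve-fit.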
KB-3-1 cytotox: KB-3-1 parental cell cytotoxicity; KB-3-1 viability, CellTiter-Glo ATP luminescence, 72 h; Potency, µM (titrated, usually from 46.1 µM), usual class: cytotoxic; 400,000 compounds, 1.4% hits; note: nearly all actives have a fitted effect of over 60% in size
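Using CellTiter-Glo luminescence, growth of non-resistant KB-3-1 adenocarcinoma cells is assessed 72 h after pin-tool compound addition at 37 °C. Normalized responses across the concentration series yield fitted curves.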
Numbers stand for hits; [ ] = another dose, or the depositor's remark. Calls come from the whole dose curve; as a rule, active = well fitted curve in the direction sought with a large enough effect; inconclusive = small, poorly fitted or top-dose-only effect, or another doubt; inactive = no such curve, though single readings can be large; an effect the other way counts as inactive or inconclusive.

Screening CCCC(=NCCc1c(C)[nH]c2ccccc12)C1=C(O)CC(c2ccccc2)CC1=O (stereo not given) returned MCF10A rereplic 1.5µM, ELG1 DNA repair inconclusive, SW480 rereplic 6.5µM, KB-V1 cytotox 5.2µM and KB-3-1 cytotox 7.3µM.
For COc1cc(NCCCCC(C)N)c2nccc(C)c2c1 (stereo not given) the results were KB-V1 cytotox inconclusive and KB-3-1 cytotox 5.17µM.
Screening COc1ccc(-c2csc3nc[nH]c(=O)c23)cc1OC returned MCF10A rereplic inactive, ELG1 DNA repair inactive, SW480 rereplic inactive, KB-V1 cytotox inactive and KB-3-1 cytotox inactive.
COc1ccccc1CNC(=O)CCN=C1NS(=O)(=O)c2ccccc21 was read as MCF10A rereplic inactive, ELG1 DNA repair inactive, SW480 rereplic inactive, KB-V1 cytotox inconclusive and KB-3-1 cytotox inactive.
For COc1cccc(-c2cc3nc(-c4ccccc4)cc(N4CCCC(O)C4)n3n2)c1 (stereo not given) the results were MCF10A rereplic 18µM, ELG1 DNA repair 16µM, SW480 rereplic 15µM, KB-V1 cytotox inactive and KB-3-1 cytotox inactive.
C=C1C2=C(C(=O)N1OC)[C@@H](O)[C@@](C)(O)[C@@H](CCCCC)O2 was read as KB-V1 cytotox inactive and KB-3-1 cytotox 18µM.
Cc1cc(C)c2[nH]c(=O)c(C(c3nnnn3CC3CCCO3)N3CCC(C)CC3)cc2c1 (stereo not given) was read as MCF10A rereplic inactive, ELG1 DNA repair inactive, SW480 rereplic inconclusive, KB-V1 cytotox 4.6µM and KB-3-1 cytotox inactive.
For COc1ccc(CCNC(=O)Cn2nc(C)c3c(C)n(-c4ccccc4)nc3c2=O)c(OC)c1 the results were MCF10A rereplic inactive, ELG1 DNA repair inactive, SW480 rereplic inactive, KB-V1 cytotox inactive and KB-3-1 cytotox inactive.
CC(c1ccccc1)c1nnc(NC(=O)c2ccc3c(c2)OCO3)s1 (stereo not given) was read as MCF10A rereplic inconclusive, ELG1 DNA repair inconclusive, SW480 rereplic 15µM, KB-V1 cytotox 15µM and KB-3-1 cytotox inconclusive.
`CNC[C@H]1OCCCC[C@H](C)Oc2ccc(NC(=O)CCCN(C)C)cc2C(=O)N([C@H](C)CO)C[C@@H]1C` gave KB-V1 cytotox inconclusive and KB-3-1 cytotox inactive.
Screening Cc1ccc(-c2nc(CSCC(=O)NCCN3CCN(Cc4ccccc4)CC3)c(C)o2)cc1 returned MCF10A rereplic inactive, ELG1 DNA repair 16µM, SW480 rereplic inactive, KB-V1 cytotox inconclusive and KB-3-1 cytotox inconclusive.
`O=C1NC[C@H](CCCCN2C[C@H](Cc3ccc(O)cc3)N(Cc3ccccc3)C(=O)C2=O)N(CCc2ccccc2)C1=O` gave KB-V1 cytotox inactive and KB-3-1 cytotox inactive.
Screening OCCNc1nc(-c2ccccc2)c2cc(Cl)ccc2n1 returned MCF10A rereplic 20.6µM, ELG1 DNA repair inactive, SW480 rereplic inconclusive, KB-V1 cytotox inconclusive and KB-3-1 cytotox inactive.
`CC(=O)Nc1nnc(COc2ccccc2)s1` gave MCF10A rereplic inactive, ELG1 DNA repair inconclusive, SW480 rereplic 18µM, KB-V1 cytotox inactive and KB-3-1 cytotox inactive.
For Cc1nn(CC(C)C(=O)N2CCN(S(=O)(=O)c3ccc(Cl)cc3)CC2)c(C)c1C (stereo not given) the results were MCF10A rereplic inactive, ELG1 DNA repair inactive, SW480 rereplic inactive, KB-V1 cytotox 21µM and KB-3-1 cytotox inactive.
COc1ccc(CNC(=O)C2=CC(c3cccc(OC)c3)=NS(=O)(=O)N2C)cc1 was read as KB-V1 cytotox inactive and KB-3-1 cytotox inactive.
`CO[C@H]1C[C@@H]2CC[C@@H](C)[C@@](O)(O2)C(=O)C(=O)N2CCCC[C@H]2C(=O)O[C@H]([C@H](C)C[C@@H]2CC[C@@H](O)[C@H](OC)C2)CC(=O)[C@H](C)/C=C(/C)[C@@H](O)[C@@H](OC)C(=O)[C@H](C)C[C@H](C)C=C/C=C\C=C/1C` gave KB-V1 cytotox inconclusive and KB-3-1 cytotox inactive.
COCCCNC(=O)C1CCCN(c2nn3cc(-c4ccc(C)cc4)nc3s2)C1 (stereo not given) was read as KB-V1 cytotox inactive and KB-3-1 cytotox inactive.
For CN(C)CCCOC(=O)c1ccccc1Cl the results were MCF10A rereplic inactive, ELG1 DNA repair inactive, SW480 rereplic inactive, KB-V1 cytotox inactive and KB-3-1 cytotox inactive.
`Cc1ccc(NC(=O)CN(C)S(=O)(=O)c2cnc[nH]2)cc1` gave KB-V1 cytotox inconclusive and KB-3-1 cytotox inactive.
For O=C(COc1cccc2c1CCN(Cc1ccccc1)C2=O)NCc1ccco1 the results were MCF10A rereplic inactive, ELG1 DNA repair inconclusive, SW480 rereplic inactive, KB-V1 cytotox inactive and KB-3-1 cytotox inactive.
Screening CCOC(=O)c1cnc2ccc(C(=O)OC)cc2c1NCCc1ccc(OC)c(OC)c1 returned MCF10A rereplic inactive, ELG1 DNA repair 14.6µM, SW480 rereplic inactive, KB-V1 cytotox inconclusive and KB-3-1 cytotox inactive.
For Cc1noc(C)c1CSc1nc2sc3c(c2c(=O)n1C)CCCC3 the results were MCF10A rereplic inconclusive, ELG1 DNA repair 23.1µM, SW480 rereplic inactive, KB-V1 cytotox inactive and KB-3-1 cytotox inactive.
For O=C(Nc1nc(-c2ccccc2)c(-c2ccccc2)s1)c1ccc(S(=O)(=O)N2CCCC2)cc1 the results were MCF10A rereplic inactive, ELG1 DNA repair inactive, SW480 rereplic inactive, KB-V1 cytotox 4.1µM and KB-3-1 cytotox inconclusive.
CC(NC(=O)Cn1ncc(Cl)c(Cl)c1=O)C12CC3CC(CC(C3)C1)C2 (stereo not given) was read as MCF10A rereplic 3.7µM, ELG1 DNA repair 18µM, SW480 rereplic 5.2µM, KB-V1 cytotox inconclusive and KB-3-1 cytotox 6.5µM.
CN(C)c1ccc(C=NNC(=S)Nc2ccc(F)cc2)cc1 was read as MCF10A rereplic 20.6µM, SW480 rereplic inconclusive, KB-V1 cytotox inactive and KB-3-1 cytotox inactive.
COC(=O)Cc1csc(Nc2ccccc2)n1 was read as MCF10A rereplic inactive, ELG1 DNA repair inconclusive, SW480 rereplic inactive, KB-V1 cytotox inactive and KB-3-1 cytotox inactive.
For CCCCCCCN(C(=O)CCl)c1cccc(C)c1 the results were MCF10A rereplic inconclusive, ELG1 DNA repair inactive, SW480 rereplic 2.06µM, KB-V1 cytotox inactive and KB-3-1 cytotox inactive.
